This is an account of results in PubChem BioAssay (Tox21).

Where “and” joins values, the source holds several entries; their conditions need not be identical. Equal entries are not always repeated. Results filed as inconclusive are left out. Where a structure was tested more than once in an assay, its records may differ in their call. Calls of active or inactive are those of the source. The call rests on the fitted dose curve; in most records, active means well fitted curve in the direction sought with a large enough effect in the repeat runs; inconclusive means weak or mixed curves; inactive means no such curve, though single readings can be large; an effect the other way counts as inactive or inconclusive.

The target of assay [1] is Cytochrome P450 2C19 (Homo sapiens) (UniProt P33261). The assay is described as follows: Cytochrome P450 Family 2 Subfamily C Member 19 (CYP2C19) small molecule antagonists: luciferase reporter qHTS assay (AID 1671197). Further: nearly all actives have a fitted effect of over 65% in size. An outline of the steps:
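CYP2C19 P450-Glo, 1536-well qHTS. Cpd + enzyme/proluciferin substrate 10 min RT; + NADPH regen, 37C 1 h; stop with luciferin detection reagent, 20 min RT, luminescence (RLU). Pos ctrl ketoconazole.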
A general note: A reporter such as luciferase makes a cellular process visible.

For assay [2], the target named is Cytochrome P450 2C9 (Homo sapiens) (UniProt P11712). The assay is described as follows: Cytochrome P450 Family 2 Subfamily C Member 9 (CYP2C9) small molecule antagonists: luciferase reporter qHTS assay (AID 1671198). Further: nearly all actives have a fitted effect of over 50% in size. An outline of the steps: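 P450-Glo proluciferin substrate with CYP2C9 enzyme; 10 min RT preincubation, then NADPH regeneration 1 h at 37C; luciferin detection reagent 20 min RT, luminescence in relative luminescence units.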
Sequence of Cytochrome P450 2C9 (Homo sapiens) (P11712 whole entry, looked up): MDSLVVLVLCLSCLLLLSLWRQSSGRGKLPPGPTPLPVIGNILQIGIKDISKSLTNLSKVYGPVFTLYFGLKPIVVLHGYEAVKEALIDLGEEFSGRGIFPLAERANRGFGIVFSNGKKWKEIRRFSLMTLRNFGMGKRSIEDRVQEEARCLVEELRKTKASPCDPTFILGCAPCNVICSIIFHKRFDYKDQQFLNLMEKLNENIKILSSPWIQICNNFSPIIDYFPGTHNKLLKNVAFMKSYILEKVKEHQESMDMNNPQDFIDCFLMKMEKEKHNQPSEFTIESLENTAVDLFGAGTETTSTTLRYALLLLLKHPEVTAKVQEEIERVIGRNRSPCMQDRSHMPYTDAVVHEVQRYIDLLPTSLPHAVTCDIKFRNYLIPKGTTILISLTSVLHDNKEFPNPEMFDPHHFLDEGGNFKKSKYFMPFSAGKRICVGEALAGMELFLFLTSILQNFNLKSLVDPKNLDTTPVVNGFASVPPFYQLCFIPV

The target of assay [3] is Cytochrome P450 1A2 (Homo sapiens) (UniProt P05177). Kind of assay: Cytochrome P450 Family 1 Subfamily A Member 2 (CYP1A2) small molecule antagonists: luciferase reporter qHTS assay (AID 1671199). Further: nearly all actives have a fitted effect of over 50% in size. In outline: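 Quantitative high-throughput format using the P450-Glo CYP1A2 system. Reaction initiated by NADPH regeneration solution, 1 h at room temperature, then stopped with detection reagent; luminescence measured 20 min later.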
Sequence of Cytochrome P450 1A2 (Homo sapiens) (P05177 whole entry, looked up): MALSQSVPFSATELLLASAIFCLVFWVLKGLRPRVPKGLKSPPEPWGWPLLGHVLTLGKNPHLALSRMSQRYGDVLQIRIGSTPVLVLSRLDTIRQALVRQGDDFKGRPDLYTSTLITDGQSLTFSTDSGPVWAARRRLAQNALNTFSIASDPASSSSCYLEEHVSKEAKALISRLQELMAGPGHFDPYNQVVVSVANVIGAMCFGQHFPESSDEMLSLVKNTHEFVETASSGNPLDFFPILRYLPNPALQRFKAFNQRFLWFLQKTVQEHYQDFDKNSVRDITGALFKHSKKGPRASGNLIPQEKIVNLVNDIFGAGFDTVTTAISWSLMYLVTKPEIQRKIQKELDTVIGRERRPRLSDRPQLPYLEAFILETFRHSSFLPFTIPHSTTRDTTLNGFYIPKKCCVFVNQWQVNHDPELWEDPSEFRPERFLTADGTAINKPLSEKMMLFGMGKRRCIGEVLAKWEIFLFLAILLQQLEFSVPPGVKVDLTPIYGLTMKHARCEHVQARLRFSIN

In assay [4] the target is Cytochrome P450 3A4 (Homo sapiens) (UniProt P08684). Kind of assay: Cytochrome P450 Family 3 Subfamily A Member 4 (CYP3A4) small molecule antagonists: luciferase reporter qHTS assay (AID 1671201). Further: nearly all actives have a fitted effect of over 50% in size. In outline:
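P450-Glo CYP3A4 luminescent assay: compounds preincubated 10 min at room temperature with enzyme and proluciferin substrate, NADPH regeneration added, 1 h room-temperature reaction, stopped with luciferin detection reagent; luminescence read after 20 min. Ketoconazole positive control.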

The target of assay [5] is Voltage-gated inwardly rectifying potassium channel KCNH2 (Homo sapiens) (UniProt Q12809). The assay is described as follows: Human Ether-a-go-go-Related Gene (hERG) channel small molecule antagonists: fluorescence cell-based qHTS assay (AID 1671200). Further: nearly all actives have a fitted effect of over 50% in size. In outline:
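hERG-U2OS cells plated overnight at 37 C, loaded with FluxOR II dye 1 h at RT in dark; after 10 min, thallium stimulus added. Fluorescence (480/540 nm) read kinetically for 2 min at 1 s intervals.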
Background: The hERG channel carries a current that helps repolarise heart muscle cells.
Potency means the concentration at half of the fitted maximal effect.

Sequence of Voltage-gated inwardly rectifying potassium channel KCNH2 (Homo sapiens) (Q12809 whole entry, looked up): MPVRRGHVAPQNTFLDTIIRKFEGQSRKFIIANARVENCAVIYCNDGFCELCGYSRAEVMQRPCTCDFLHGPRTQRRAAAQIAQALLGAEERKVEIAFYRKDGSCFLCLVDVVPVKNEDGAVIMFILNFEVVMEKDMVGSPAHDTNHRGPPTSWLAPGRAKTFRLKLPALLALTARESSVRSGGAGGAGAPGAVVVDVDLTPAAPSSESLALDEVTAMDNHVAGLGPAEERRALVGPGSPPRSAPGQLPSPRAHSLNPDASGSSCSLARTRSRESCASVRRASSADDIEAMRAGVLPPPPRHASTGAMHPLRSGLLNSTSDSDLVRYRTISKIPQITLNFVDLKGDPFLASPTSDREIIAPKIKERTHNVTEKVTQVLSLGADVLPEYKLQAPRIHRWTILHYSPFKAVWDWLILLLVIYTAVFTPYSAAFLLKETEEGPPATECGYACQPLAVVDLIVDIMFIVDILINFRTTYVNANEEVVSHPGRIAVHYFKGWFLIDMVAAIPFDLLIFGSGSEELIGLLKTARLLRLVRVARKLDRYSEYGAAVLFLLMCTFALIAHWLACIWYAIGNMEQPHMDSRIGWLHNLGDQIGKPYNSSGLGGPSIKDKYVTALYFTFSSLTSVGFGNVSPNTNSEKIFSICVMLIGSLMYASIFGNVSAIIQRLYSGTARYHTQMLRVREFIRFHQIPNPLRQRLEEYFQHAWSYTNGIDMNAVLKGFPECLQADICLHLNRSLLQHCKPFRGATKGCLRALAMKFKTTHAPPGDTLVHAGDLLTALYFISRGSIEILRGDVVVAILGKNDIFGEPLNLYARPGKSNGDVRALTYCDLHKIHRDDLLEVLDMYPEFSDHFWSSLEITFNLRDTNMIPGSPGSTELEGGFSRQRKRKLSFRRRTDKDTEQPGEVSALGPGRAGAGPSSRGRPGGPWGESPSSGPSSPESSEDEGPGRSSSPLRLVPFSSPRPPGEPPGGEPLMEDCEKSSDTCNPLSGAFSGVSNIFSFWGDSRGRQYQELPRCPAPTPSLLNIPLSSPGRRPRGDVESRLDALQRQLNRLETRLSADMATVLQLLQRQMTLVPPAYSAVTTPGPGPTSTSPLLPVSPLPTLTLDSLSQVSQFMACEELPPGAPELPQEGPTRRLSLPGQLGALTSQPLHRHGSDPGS
Sequence of Cytochrome P450 2C19 (Homo sapiens) (P33261 whole entry, looked up): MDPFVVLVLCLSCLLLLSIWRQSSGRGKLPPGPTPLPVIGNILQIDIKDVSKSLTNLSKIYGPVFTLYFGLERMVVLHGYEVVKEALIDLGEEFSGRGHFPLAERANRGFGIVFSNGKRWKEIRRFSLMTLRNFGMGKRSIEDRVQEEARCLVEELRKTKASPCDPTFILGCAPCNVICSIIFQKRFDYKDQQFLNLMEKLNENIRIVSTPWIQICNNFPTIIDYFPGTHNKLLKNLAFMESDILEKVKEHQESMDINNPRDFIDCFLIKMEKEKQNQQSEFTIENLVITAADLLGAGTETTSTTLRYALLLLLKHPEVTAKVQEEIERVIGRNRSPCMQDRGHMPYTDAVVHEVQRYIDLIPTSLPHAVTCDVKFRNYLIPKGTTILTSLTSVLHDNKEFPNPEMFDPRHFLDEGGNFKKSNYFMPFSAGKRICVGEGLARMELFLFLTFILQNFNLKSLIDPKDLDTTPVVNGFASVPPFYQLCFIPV
Sequence of Cytochrome P450 3A4 (Homo sapiens) (P08684 whole entry, looked up): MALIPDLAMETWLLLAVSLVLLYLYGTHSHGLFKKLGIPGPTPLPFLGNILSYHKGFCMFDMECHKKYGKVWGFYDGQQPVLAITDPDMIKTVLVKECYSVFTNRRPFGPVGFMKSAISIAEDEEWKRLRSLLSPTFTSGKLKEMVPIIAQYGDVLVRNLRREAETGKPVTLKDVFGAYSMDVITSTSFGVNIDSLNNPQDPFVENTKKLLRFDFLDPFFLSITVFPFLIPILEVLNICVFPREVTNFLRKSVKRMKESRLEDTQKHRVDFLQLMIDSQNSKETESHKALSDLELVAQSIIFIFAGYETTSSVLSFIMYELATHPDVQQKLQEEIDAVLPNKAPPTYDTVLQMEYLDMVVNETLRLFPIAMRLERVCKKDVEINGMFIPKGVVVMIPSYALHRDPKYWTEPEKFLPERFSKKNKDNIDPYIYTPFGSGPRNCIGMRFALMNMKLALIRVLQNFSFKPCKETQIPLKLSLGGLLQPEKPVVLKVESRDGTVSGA

For the molecule `CCCCCCCCC`, the Potency entry in assay [1], in assay [2], in assay [3] and in assay [4] was “inactive” throughout.
Take `O=C(O)c1ccc([N+](=O)[O-])cc1`: the Potency entry in assay [1], in assay [2], in assay [3], in assay [5] and in assay [4] was “inactive” throughout.
Regarding `CCCCCCCCCCCCN`, the Potency in assay [1] is 4.02 µM (active) and 633 nM (active) and 2.56 µM (active); in assay [2] it was 22.6 µM (active) and 6.33 µM (active) and 32.2 µM (active); in assay [3] it was 16 µM (active) and 2.83 µM (active) and 9.08 µM (active); in assay [5], “inactive and 12.3 µM (active)”. Further, the Potency entry in assay [4] was “inactive”.
Regarding `Clc1ccc(Cl)c(Cl)c1Cl`, the Potency is 49.7 µM (active) in assay [1]; “inactive and 39.9 µM (active)” in assay [3]. Moreover, the Potency entry in assay [2], in assay [5] and in assay [4] was “inactive” throughout.
Regarding `C[C@@H]1O[C@@H](OC[C@H]2O[C@@H](Oc3c(-c4ccc(O)c(O)c4)oc4cc(O)cc(O)c4c3=O)[C@H](O)[C@@H](O)[C@@H]2O)[C@H](O)[C@H](O)[C@H]1O`, the Potency result in assay [1], in assay [2], in assay [3], in assay [5] and in assay [4] was “inactive” throughout.
For `Cc1cc(O)cc(C)c1Cl`, the Potency entry in assay [1], in assay [2], in assay [5] and in assay [4] was “inactive” throughout. Besides, in assay [3], the Potency was 25.2 µM (active) and 15.5 µM (active).
As to `Cc1cc(Cc2ccc(N)c(C)c2)ccc1N`, the Potency in assay [1] was 3.56 µM (active) and 5.03 µM (active); in assay [2], 6.33 µM (active) and 25.2 µM (active); in assay [3] it was 6.33 µM (active) and 14.2 µM (active); in assay [4], 894 nM (active) and 2.52 µM (active).
Take `c1ccc2ccccc2c1`: the Potency entry in assay [1], in assay [2], in assay [5] and in assay [4] was “inactive” each time. In assay [3], the Potency is 70.7 µM (active) and inactive.
On to `Oc1c(Cl)cc(Cl)c(Cl)c1Cl`, for which the Potency entry in assay [1] and in assay [4] was “inactive” throughout. Also, the Potency in assay [2] is 39.1 µM (active) and 28.3 µM (active); in assay [3] it was 62 µM (active) and 63.3 µM (active).
For the molecule `O=[N+]([O-])C(CO)(CO)CO`, the Potency in assay [1] is 69.9 µM (active) and inactive; in assay [2], 79.6 µM (active). Moreover, the Potency result in assay [3], in assay [5] and in assay [4] was “inactive” throughout.
Regarding `CCc1ccc(O)cc1`, in assay [1], the Potency is 71.3 µM (active) and inactive. Besides, the Potency entry in assay [2], in assay [3] and in assay [4] was “inactive” in each case.
With `CC(=O)Nc1ccc(C(=O)O)cc1`, the Potency result in assay [1], in assay [2], in assay [3], in assay [5] and in assay [4] was “inactive” throughout.
On to `CC(C)(C)C(=O)C1C(=O)c2ccccc2C1=O`, for which the Potency is 35.3 µM (active) and inactive in assay [1]; 22.2 µM (active) and 25.2 µM (active) in assay [2]; 31.4 µM (active) in assay [3]; 28 µM (active) in assay [4]. In assay [5], the Potency entry is “inactive”.
In the case of `CN(C)c1ccc(C(=N)c2ccc(N(C)C)cc2)cc1`, the Potency was 5.57 µM (active) and 15.3 µM (active) in assay [1]; 17.6 µM (active) and 21.6 µM (active) in assay [3]; 39.4 µM (active) in assay [4]. Moreover, in assay [2], the Potency result was “inactive”.
For the molecule `CC1=CC[C@H]2C[C@@H]1C2(C)C`, the Potency result in assay [1], in assay [2], in assay [3], in assay [5] and in assay [4] was “inactive” in each case.
For the molecule `CCOC(=O)/C=C\C(=O)OCC`, the Potency in assay [1] is 72.3 µM (active) and inactive. For the same molecule, the Potency entry in assay [2], in assay [3], in assay [5] and in assay [4] was “inactive” in each case.
As to `COCC(C)O` (stereo unspecified), the Potency entry in assay [1], in assay [2], in assay [3] and in assay [4] was “inactive” in each case.
On to `O=S(=O)(Oc1ccc(Cl)cc1Cl)c1ccccc1`, for which the Potency was 811 nM (active) and 894 nM (active) in assay [1]; 40.6 µM (active) and 35.6 µM (active) in assay [2]; 2.28 µM (active) and 2.24 µM (active) in assay [3]; 49.8 µM (active) and 34.7 µM (active) in assay [5]. Further, the Potency entry in assay [4] was “inactive”.
As to `CC1CC(OC(=O)c2ccccc2O)CC(C)(C)C1` (stereo unspecified), the Potency result in assay [1] and in assay [4] was “inactive” in each case. Besides, the Potency result in assay [2] is “inactive and 44.8 µM (active)”; in assay [3] it was “inactive and 27.5 µM (active)”.
Turning to `Cc1ccc(C(=O)O)o1`, the Potency entry in assay [1], in assay [2], in assay [3], in assay [5] and in assay [4] was “inactive” in each case.
On to `CC1COc2ccccc2N1C(=O)C(Cl)Cl` (stereo unspecified), for which the Potency in assay [1] is 7.09 µM (active) and 6.32 µM (active); in assay [2] it was 15.9 µM (active) and 28.2 µM (active); in assay [3] it was 79.5 µM (active) and inactive. For the same molecule, the Potency entry in assay [5] and in assay [4] was “inactive” in each case.
Consider `O=C(Cl)c1c(Cl)c(Cl)c(C(=O)Cl)c(Cl)c1Cl`, for which the Potency entry in assay [1], in assay [2], in assay [3], in assay [5] and in assay [4] was “inactive” in each case.
With `CC1=C(/C=C/C(C)=C/C=C/C(C)=C/CO)C(C)(C)CCC1`, the Potency is 50.9 µM (active) and 37.5 µM (active) in assay [1]; 64.1 µM (active) and 37.5 µM (active) in assay [2]; 20.3 µM (active) in assay [3]; 18.1 µM (active) and 11.9 µM (active) in assay [4].
For the molecule `CCCCNC(N)=O`, the Potency entry in assay [1], in assay [2], in assay [3], in assay [5] and in assay [4] was “inactive” each time.
As for `O=[N+]([O-])c1cccc(Cl)c1`, the Potency entry in assay [1], in assay [2], in assay [3], in assay [5] and in assay [4] was “inactive” throughout.
On to `CC(=O)CCc1ccccc1`, for which the Potency in assay [1] was 81 µM (active) and inactive. The Potency entry in assay [2], in assay [3] and in assay [4] was “inactive” in each case.
